Test results reported in PubChem BioAssay AID1159580 (chemical genetic matrix, 2015).
“And” between values parts separate entries of the source, which are not always exact repeats. Equal entries are not always repeated. Out of some 5,500 compounds screened, about 2,000 (36%) were called active. Roughly 18% stayed inconclusive and do not appear here. Rule as the data show it: active = normalized growth mostly below about 0.91 (no sharp cut-off); inconclusive = no clear call, values can overlap the other calls; inactive = mostly above about 0.92. The list shows a part of the results.

Assay: chemical genetic growth profiling, strain panel (AID 1159580);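 also: tested at 20 µM; growth read once vehicle control cultures reached saturation at 30 °C; 1 = growth at the plate median or of vehicle wells; lower values mean less growth of the strain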
Conditions: S. cerevisiae deletion strains, growth OD

Measured: normalized growth

CN(C)CCOC(C)(c1ccccc1)c1ccccn1 (centres undefined)
inactive: locus YAL021C, strain ccr4, active compounds read low 1.03 | locus YAL026C, strain drs2, active compounds read low 1 | locus YAL030W, strain snc1, active compounds read low 0.993 | locus YAL040C, strain CLN3, active compounds read low 0.998 | locus YBL061C, strain skt5, active compounds read low 1 | locus YBR009C, strain hhf1, active compounds read low 1 | locus YBR021W, strain FUR4, active compounds read low 1.01 | locus YBR023C, strain chs3, active compounds read low 1.01 | locus YBR171W, strain sec66, active compounds read low 1 | locus YBR229C, strain ROT2, active compounds read low 1.01 | locus YBR231C, strain swc5, active compounds read low 1 | locus YBR279W, strain paf1, active compounds read low 1.01 | locus YCL011C, strain gbp2, active compounds read low 1 | locus YCL016C, strain dcc1, active compounds read low 1.01 | locus YCL029C, strain bik1, active compounds read low 0.958 | locus YCL061C, strain MRC1 (second series), active compounds read low 1.01 | locus YCL061C, strain MRC1, active compounds read low 1.01 | locus YCL069W, strain vba3, active compounds read low 1.02 | locus YCR088W, strain abp1, active compounds read low 1.02 | locus YDL005C, strain med2, active compounds read low 1.01 | locus YDL035C, strain GPR1, active compounds read low 1.02 | locus YDL040C, strain nat1, active compounds read low 1.01 | locus YDL074C, strain BRE1, active compounds read low 0.977 | locus YDL101C, strain DUN1, active compounds read low 0.989 | locus YDL185W, strain tfp1, active compounds read low 0.953 | locus YDL192W, strain arf1, active compounds read low 0.99 | locus YDR001C, strain nth1, active compounds read low 1.01 | locus YDR069C, strain doa4, active compounds read low 0.975 | locus YDR101C, strain arx1, active compounds read low 0.993 | locus YDR137W, strain rgp1, active compounds read low 0.991 | locus YDR150W, strain NUM1, active compounds read low 1 | locus YDR159W, strain sac3, active compounds read low 0.928 | locus YDR162C, strain NBP2, active compounds read low 0.998 | locus YDR195W, strain ref2 0.995 | locus YDR297W, strain sur2, active compounds read low 0.973 | locus YDR318W, strain mcm21, active compounds read low 0.981 | locus YDR334W, strain swr1, active compounds read low 1.01 | locus YDR335W, strain msn5, active compounds read low 0.985 | locus YDR363W, strain ESC2, active compounds read low 0.994 | locus YDR388W, active compounds read low 0.989 | locus YDR392W, strain spt3, active compounds read low 0.974 | locus YDR502C, strain sam2, active compounds read low 0.998 | locus YEL003W, strain gim4, active compounds read low 1.01 | locus YEL037C, strain rad23, active compounds read low 1.01 | locus YEL061C, strain CIN8 (second series), active compounds read low 1.01 | locus YEL061C, strain CIN8, active compounds read low 0.991 | locus YER002W, strain NOP16, active compounds read low 1 | locus YER015W, strain faa2, active compounds read low 1.01 | locus YER016W, strain bim1, active compounds read low 1.01 | locus YER110C, active compounds read low 0.961 | locus YER111C, strain swi4, active compounds read low 1.02 | locus YER155C, strain BEM2 (second series), active compounds read low 0.99 | locus YER155C, strain BEM2, active compounds read low 0.994 | locus YER167W, strain BCK2, active compounds read low 0.986 | locus YFR010W, strain ubp6, active compounds read low 1.02 | locus YGL078C, strain dbp3, active compounds read low 0.981 | locus YGL086W, strain mad1, active compounds read low 1.01 | locus YGL167C, strain pmr1, active compounds read low 1 | locus YGL173C, strain kem1, active compounds read low 1.03 | locus YGL227W, strain vid30, active compounds read low 0.997 | locus YGL240W, strain doc1, active compounds read low 1 | locus YGL248W, strain PDE1, active compounds read low 0.979 | locus YGL253W, strain hxk2, active compounds read low 1.01 | locus YGR135W, strain pre9, active compounds read low 0.951 | locus YGR229C, strain SMI1, active compounds read low 0.995 | locus YGR252W, strain gcn5, active compounds read low 0.994 | locus YHR013C, strain ard1, active compounds read low 0.986 | locus YHR027C, strain rpn1, active compounds read low 1.01 | locus YHR030C, strain SLT2, active compounds read low 1 and 1.04 | locus YHR079C, strain IRE1 (second series), active compounds read low 0.974 | locus YHR079C, strain IRE1, active compounds read low 1.03 | locus YHR094C, strain hxt1, active compounds read low 0.985 | locus YHR129C, strain ARP1, active compounds read low 1 | locus YHR142W, strain chs7, active compounds read low 1.03 | locus YHR200W, strain rpn10, active compounds read low 0.983 | locus YIL066C, strain RNR3, active compounds read low 0.995 | locus YIL073C, strain SPO22, active compounds read low 0.924 | locus YIL125W, strain kgd1, active compounds read low 0.992 | locus YIR030C, strain dcg1, active compounds read low 0.96 | locus YJL092W, strain hpr5, active compounds read low 1.02 | locus YJL095W, strain BCK1 (second series), active compounds read low 0.983 | locus YJL095W, strain BCK1, active compounds read low 0.955 and 1.03 | locus YJL115W, strain asf1, active compounds read low 1.01 | locus YJL129C, strain trk1, active compounds read low 1.03 | locus YJL134W, strain LCB3, active compounds read low 1 | locus YJL154C, strain vps35, active compounds read low 1.01 | locus YJL164C, strain tpk1, active compounds read low 1.01 | locus YJL166W, strain qcr8, active compounds read low 1 | locus YJL168C, strain set2, active compounds read low 0.991 | locus YJL187C, strain SWE1 (second series), active compounds read low 0.977 | locus YJL187C, strain SWE1, active compounds read low 0.999 | locus YJR043C, strain POL32, active compounds read low 1.04 | locus YJR066W, strain TOR1, active compounds read low 0.941 | locus YJR075W, strain HOC1, active compounds read low 0.974 | locus YKL009W, strain mrt4, active compounds read low 0.954 | locus YKL068W, active compounds read low 0.983 | locus YKL085W, strain MDH1 (second series), active compounds read low 0.971 | locus YKL085W, strain MDH1, active compounds read low 0.971 | locus YKL160W, strain elf1, active compounds read low 0.988 | locus YKR001C, strain vps1, active compounds read low 0.976 | locus YKR026C, strain gcn3, active compounds read low 1 | locus YKR091W, strain srl3, active compounds read low 1.01 | locus YLL001W, strain dnm1, active compounds read low 1.02 | locus YLL026W, active compounds read low 1 | locus YLL041C, strain sdh2, active compounds read low 0.963 | locus YLR027C, strain aat2, active compounds read low 0.997 | locus YLR039C, strain RIC1, active compounds read low 0.989 | locus YLR058C, strain SHM2, active compounds read low 0.993 | locus YLR102C, strain apc9, active compounds read low 0.976 | locus YLR113W, strain HOG1, active compounds read low 1.07 | locus YLR221C, strain rsa3, active compounds read low 1.01 | locus YLR258W, strain gsy2, active compounds read low 0.985 | locus YLR262C, strain YPT6 (second series), active compounds read low 1.05 | locus YLR262C, strain YPT6, active compounds read low 0.939 | locus YLR268W, strain sec22, active compounds read low 0.983 | locus YLR320W, strain mms22, active compounds read low 0.984 | locus YLR330W, strain CHS5, active compounds read low 0.995 | locus YLR342W, strain FKS1 (second series), active compounds read low 1.07 | locus YLR342W, strain FKS1, active compounds read low 1.02 | locus YLR357W, strain rsc2, active compounds read low 1.02 | locus YLR370C, strain arc18, active compounds read low 0.967 | locus YLR371W, strain rom2, active compounds read low 0.97 | locus YLR384C, strain iki3, active compounds read low 0.996 | locus YLR418C, strain cdc73, active compounds read low 0.98 | locus YML016C, strain PPZ1, active compounds read low 1 | locus YML032C, strain rad52, active compounds read low 0.997 | locus YML120C, strain ndi1, active compounds read low 0.995 | locus YML124C, strain tub3, active compounds read low 0.985 | locus YMR058W, strain fet3, active compounds read low 1.03 | locus YMR078C, strain ctf18, active compounds read low 0.963 | locus YMR125W, strain sto1, active compounds read low 1 | locus YMR129W, active compounds read low 0.982 | locus YMR205C, strain PFK2, active compounds read low 0.992 | locus YMR223W, strain ubp8, active compounds read low 0.966 | locus YMR231W, strain pep5, active compounds read low 1.01 | locus YMR263W, strain SAP30, active compounds read low 0.991 | locus YMR307W, strain GAS1, active compounds read low 1.04 and 0.992 | locus YNL067W, strain RPL9B, active compounds read low 0.967 | locus YNL071W, strain lat1, active compounds read low 1.01 | locus YNL175C, strain NOP13, active compounds read low 0.992 | locus YNL183C, strain NPR1, active compounds read low 1 | locus YNL197C, strain WHI3, active compounds read low 0.982 | locus YNL209W, strain ssb2, active compounds read low 1.02 | locus YNL224C, strain SQS1, active compounds read low 1 | locus YNL233W, strain BNI4, active compounds read low 0.986 | locus YNL248C, strain rpa49, active compounds read low 1.04 | locus YNL250W, strain rad50, active compounds read low 0.984 | locus YNL271C, strain bni1, active compounds read low 0.987 | locus YNL298W, strain CLA4, active compounds read low 0.989 | locus YNL307C, strain MCK1, active compounds read low 0.983 | locus YNL322C, strain KRE1 (second series), active compounds read low 1.01 | locus YNL322C, strain KRE1, active compounds read low 0.994 | locus YNR049C, strain mso1, active compounds read low 0.962 | locus YNR052C, strain pop2, active compounds read low 0.977 | locus YOL012C, strain htz1 0.665 | locus YOL147C, strain pex11, active compounds read low 0.984 | locus YOR001W, strain rrp6, active compounds read low 1.03 | locus YOR061W, strain CKA2, active compounds read low 0.996 | locus YOR069W, strain VPS5, active compounds read low 0.999 | locus YOR070C, strain gyp1, active compounds read low 1 | locus YOR080W, strain dia2, active compounds read low 1.01 | locus YOR083W, strain WHI5 (second series), active compounds read low 0.984 | locus YOR083W, strain WHI5, active compounds read low 0.973 | locus YOR106W, strain vam3, active compounds read low 1.02 | locus YOR136W, strain idh2, active compounds read low 0.983 | locus YOR144C, strain elg1, active compounds read low 0.993 | locus YOR184W, strain ser1, active compounds read low 0.959 | locus YOR231W, strain MKK1, active compounds read low 1.07 | locus YOR265W, strain rbl2, active compounds read low 0.999 | locus YOR270C, strain vph1, active compounds read low 1.07 | locus YOR290C, strain snf2, active compounds read low 1.01 | locus YOR316C, strain cot1, active compounds read low 0.975 | locus YPL051W, strain arl3, active compounds read low 1 | locus YPL055C, strain LGE1, active compounds read low 0.992 and 1.03 | locus YPL078C, strain atp4, active compounds read low 1 | locus YPL106C, strain sse1, active compounds read low 0.98 | locus YPL240C, strain hsp82, active compounds read low 0.977 | locus YPL241C, strain CIN2, active compounds read low 0.999 | locus YPL256C, strain CLN2, active compounds read low 1.03 | locus YPR119W, strain clb2, active compounds read low 0.98 | locus YPR141C, strain kar3, active compounds read low 0.971 | locus YPR163C, strain tif3, active compounds read low 0.977 | locus YPR167C, strain met16, active compounds read low 0.98 | strain wtn01, active compounds read low 0.996
